Source: PubChem BioAssay (National Center for Advancing Translational Sciences (NCATS))
Shown are actives, neighbours in structure and some others; about 5.7% of the full set was active somewhere.
KDM4E inh: inhibitors of human JMJD2E histone demethylase | B2RXH2 | JMJD2E catalytic domain, FDH-coupled NADH fluorescence (FDH is formaldehyde dehydrogenase) | Potency, µM (highest dose often 57.1 µM), inactives show at the highest dose activity change, negative = inhibition, actives largely listed as inhibitors | actives 1.6% (n = 230,000) | AID 2147; active = well fitted inhibition curve with a large enough effect, not every such curve was filed as active; inconclusive = small, poorly fitted or top-dose-only effect, or another doubt; inactive = no such curve, though single readings can be large or run the other way;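 also: potency is read from the fitted curve at half-maximal effect; 0% = wells with enzyme and -100% = buffer wells without enzyme; nearly all actives have a fitted effect of over 50% in size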
Target sequence (B2RXH2 1-337 limits assumed): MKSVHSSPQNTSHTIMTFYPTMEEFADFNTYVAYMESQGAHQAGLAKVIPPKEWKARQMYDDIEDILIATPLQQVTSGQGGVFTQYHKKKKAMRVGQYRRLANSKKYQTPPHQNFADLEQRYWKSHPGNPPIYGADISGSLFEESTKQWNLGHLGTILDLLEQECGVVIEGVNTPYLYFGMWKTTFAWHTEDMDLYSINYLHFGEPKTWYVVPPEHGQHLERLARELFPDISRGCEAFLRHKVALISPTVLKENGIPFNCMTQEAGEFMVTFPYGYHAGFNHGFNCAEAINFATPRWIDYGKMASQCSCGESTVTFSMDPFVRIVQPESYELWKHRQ
BAZ2B inh: inhibitors of human BAZ2B bromodomain; AlphaScreen BAZ2B-H3K14Ac peptide displacement; AID 504333; Potency, µM (titrated, usually from 114 µM), for inactives: at the highest dose activity change, negative = inhibition, most hits filed as inhibitors; Q9UIF8; actives 4.4% (n = 360,000); also: potency is read from the fitted curve at half-maximal effect; % is scaled to controls: 0 for no effect and ±100 for the full control effect; nearly all actives have a fitted effect of over 60% in size
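AlphaScreen luminescence quantifies BAZ2B engagement of H3K14Ac peptide; the protein and biotinylated peptide are both at 50 nM final, buffer PBS pH 7.4 with 0.01% Tween-20, all steps at room temperature.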
L3MBTL1 block: inhibitors of human L3MBTL1 | Q9Y468 | AlphaScreen L3MBTL1–H3K9me1 peptide binding | actives 0.66% (n = 230,000) | Potency, µM (highest dose often 57.1 µM), for the others: at the top dose activity, negative = inhibition, usual class: inhibitors; also: potency is read from the fitted curve at half-maximal effect; % is scaled to controls: 0 for no effect and ±100 for the full control effect; nearly all actives have a fitted effect of over 60% in size
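Displacement of a biotinylated histone H3(1-15) peptide monomethylated at Lys9 (75 nM) from L3MBTL1 (50 nM) was measured by AlphaScreen after a 30 min room-temperature compound incubation; cefsulodin titration served as intraplate control.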
PI5P4Ka inh: inhibitors of human PI5P4K alpha | actives 1.2% (n = 330,000) | PI5P4Kalpha enzyme, ADP-Glo luminescence, 60 min; hits give low values | max response, % | AID 652105; active = max response of -50% or lower; inconclusive = between -30% and -50%; inactive = -30% or higher; also: value at the top dose of about 77 µM; % is scaled to controls: 0 for no effect and ±100 for the full control effect
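Controls without substrate or without enzyme flank wells where PI5P4Kalpha converts substrate using 5 microM ATP (final). Incubation lasts 60 minutes at room temperature; ADP formed is read by ADP-Glo luminescence.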
JMJD2A Tudor inh: inhibitors of human JMJD2A Tudor domain. AlphaScreen JMJD2A-Tudor / H3K4me3 peptide binding. Potency, µM (doses to about 114 µM), inactives show at the top dose activity change, negative = inhibition, hits mostly inhibitors. actives 4.4% (n = 390,000). AID 504339; also: potency is read from the fitted curve at half-maximal effect; % is scaled to controls: 0 for no effect and ±100 for the full control effect; nearly all actives have a fitted effect of over 50% in size
HP1b chromo inh: inhibitors of HP1-beta chromodomain binding to methylated histone tails | P83916 | AlphaScreen HP1-beta / biotin-H3K9me3 peptide binding | AID 540317 | actives 0.56% (n = 390,000) | Potency, µM (top dose mostly 114 µM), without a hit: at the highest dose activity change, negative = inhibition, most hits filed as inhibitors; also: potency is read from the fitted curve at half-maximal effect; nearly all actives have a fitted effect of over 70% in size
Target sequence (P83916 whole entry, looked up): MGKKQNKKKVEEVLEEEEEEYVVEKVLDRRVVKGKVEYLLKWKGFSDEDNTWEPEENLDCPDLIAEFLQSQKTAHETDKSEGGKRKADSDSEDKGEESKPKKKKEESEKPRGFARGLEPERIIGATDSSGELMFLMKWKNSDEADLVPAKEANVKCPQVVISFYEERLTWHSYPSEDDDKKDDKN
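Compound inhibition of the preformed complex between 50 nM HP1-beta and 50 nM biotinylated H3K9me3 peptide was read by AlphaScreen. Buffer was PBS pH 7.4 with 0.01% Tween-20. Incubations ran 30 min at room temperature, with 10 ug/mL donor/acceptor beads.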
Starred values were filed as active, the others as inactive; ? = inconclusive; nt = no result shown; [ ] = remark or other dose. Unless noted, calls follow the shape of the dose curve; as a rule, active = well fitted inhibition curve with a large enough effect; inconclusive = small, poorly fitted or top-dose-only effect; inactive = no such curve, though single readings can be large or run the other way.

SMILES	KDM4E inh	BAZ2B inh	L3MBTL1 block	PI5P4Ka inh	JMJD2A Tudor inh	HP1b chromo inh
CCCC(=O)Nc1cc(-c2nnc3c4ccccc4c(C)nn23)ccc1C	nt	-0.5%	nt	nt	-14.1%	26.6%
Cc1c(Br)c([N+](=O)[O-])nn1CCCC(=O)Nc1sc2c(c1C#N)CCC2	5.3%	?	-9.2%	-27.0	50.1µM*	?
N#Cc1nc(COc2ccc(F)cc2)oc1N1CCCCC1	6.2%	?	?	-5.6	-18.0%	-7.1%
CCSc1ccc2nnc(-c3cccc(F)c3)n2n1	?	11.5%	?	nt	79.4µM*	-36.8%
CCOc1ccc(C(=O)CCC(=O)Nc2ccc(C)cn2)cc1	nt	-0.5%	-8.6%	2.8	-17.8%	9.5%
COc1ccc(-c2nnc3n2N=C(c2ccccc2OC)CS3)cc1OC	nt	nt	nt	nt	-17.2%	nt
CN(Cc1ccccc1N1CCCC1)C(=O)c1cc2ccccc2o1	nt	nt	-19.2%	-0.4	39.8µM*	?
COc1ccc(-n2c(CNC(=O)c3ccc(S(=O)(=O)N4CCCC4)cc3)n[nH]c2=S)cc1	6.4%	-6.9%	-2.2%	nt	7.94µM*	8.9%
O=S(=O)(c1ccc(N=C2NN=C(c3cc(F)ccc3F)CS2)cc1)N1CCOCC1	-7.1%	23.0%	nt	-50.7*	-32.2%	-18.2%
O=C(CNc1cccc2ccccc12)N/N=C/C=C/c1ccco1	-9.3%	-37.4%	?	2.2	-25.4%	6.3%
O=C(NCc1ccccc1)c1nnc(CS(=O)(=O)c2ccccc2)o1	nt	-1.8%	0.6%	-8.3	-6.3%	30.4%
O=C(OCC(=O)c1ccc(Cl)s1)c1cnccn1	nt	?	nt	-52.4*	-28.8%	0.1%
CCc1ccc2c(c1)C1(NN=C(c3cccc4ccccc34)S1)C(=O)N2 (configuration not stated)	?	20µM*	?	nt	nt	nt
O=C(O)c1ccccc1/C=N/NC(=O)c1cc(-c2ccco2)nc2ccccc12	?	20µM*	?	-94.0*	50.1µM*	?
Cn1c(CNC(=O)c2ccc(Cl)cc2)nnc1SCC(=O)NC1CCCC1	nt	-1.1%	nt	0.0	-16.8%	-10.1%
CCCCn1c(NCc2ccccc2O)nc2ccccc21	-2.3%	-1.3%	-13.9%	-6.1	-4.2%	29.7%
Cc1ccc(NC(=O)Cn2cc3c(n2)CCCCC3)cc1	nt	-24.5%	nt	nt	2.7%	24.8%
O=C(N/N=C/c1ccc2c(c1)OCO2)c1ccccn1	1.4%	-26.5%	-0.7%	nt	-6.6%	18.0%
Cc1ccc2nc(-c3cc(NC(=O)COc4ccc(C)c(C)c4)ccc3Cl)oc2c1	nt	-17.8%	nt	nt	-7.5%	18.9%
c1ccc(COc2cccc(CNCc3cccnc3)c2)cc1	-11.1%	50.1µM*	-1.0%	5.8	?	19.0%
CC1C/C(=C/c2ccco2)C(=O)/C(=C/c2ccco2)C1 (configuration not stated)	24.5%	35.5µM*	3.16µM*	nt	nt	nt
COCCn1c(SCC(=O)c2ccc(CNC(C)=O)o2)nc2ccccc2c1=O	-3.4%	-10.3%	-3.1%	2.7	79.4µM*	25.4%
COC(=O)C1=C(O)/C(=C\c2sccc2C)N=C1C	5.4%	-21.7%	2.8%	2.3	-4.3%	12.3%
Cn1c(C(=O)NN)cc2cc(OCc3ccccc3)ccc21	nt	nt	nt	1.6	2.7%	57.0%
Cc1ccc(NC(=S)NNC(=O)c2nn(C)cc2Cl)cc1	20µM*	18.0%[57.1 µM]	6.5%	-10.3	-9.1%	24.9%
SMILES	KDM4E inh	BAZ2B inh	L3MBTL1 block	PI5P4Ka inh	JMJD2A Tudor inh	HP1b chromo inh
CCOC(=O)C1=C(COC(=O)/C=C/c2ccc(SC)cc2)NC(=O)NC1C (configuration not stated)	nt	10.0%	-11.9%	?	-10.5%	0.1%
Cc1cccc(N(C)C(=O)CCS(=O)(=O)c2ccc3c(c2)oc(=O)n3C)c1	nt	0.3%[57.1 µM]	nt	nt	-22.0%	0.3%
Cc1ccc(NC(=O)c2cccn2-c2nnc(N3CCCCC3)s2)cc1Cl	nt	-29.0%	nt	nt	-28.6%	10.9%
CCOc1ccc(CCNC(=O)C2CCCN(c3nnc(C)c4c(C)n(-c5ccccc5)nc34)C2)cc1 (configuration not stated)	nt	-16.5%	nt	nt	-27.2%	34.8%
Cc1cccc(-n2c(CNC(=O)c3ccc(S(=O)(=O)N4CCCC4)cc3)n[nH]c2=S)c1	2.4%	-3.6%	nt	nt	10µM*	14.1%
O=C(COC(=O)c1cc(=O)c2ccccc2o1)Nc1ccc2ccccc2c1	1.1%	-1.2%	2.5%	-7.3	2.1%	22.8%
COc1c(O)cc2c(c1O)C1OC(CO)C(O)C(O)C1OC2=O (configuration not stated)	nt	2.6%	10.7%	5.0	-3.6%	28.5%
Cc1cccc(-n2c(-c3csc(C)c3C)n[nH]c2=S)c1	-8.4%	-11.4%	-9.9%	-12.0	22.4µM*	-1.8%
Cc1cccc(N2CCN(C(=O)Cc3cn(C)c4ccccc34)CC2)c1C	1.0%	?	nt	-12.5	17.8µM*	?
Cn1c(=O)n(C)c2cc(NS(=O)(=O)c3ccc(C(C)(C)C)cc3)c(NCc3ccccc3)cc21	nt	39.8µM*	nt	nt	22.4µM*	?
CCOC(=O)c1cnc2c(OC)cccc2c1N1CCN(c2ccc(OC)cc2)CC1	?	11.2µM*	-14.0%[11.4 µM]	-12.4	-16.8%[11.4 µM]	?
c1ccc(COc2cccc(CN3CCCCC3)c2)cc1	nt	?	0.0%	-4.1	25.1µM*	?
COc1cccc(C(=O)Nc2ccccc2-c2nc3ccccc3s2)c1	nt	0.0%	nt	nt	37.7%	125.0%
CCOC(=O)c1sc(NC(=O)C(C)Sc2nc(-c3ccccc3)cc(C(F)(F)F)n2)c(C(=O)OC)c1C (configuration not stated)	nt	0.3%	nt	nt	-7.2%	48.8%
Cc1ccc(NC2=C(NCCO)C(=O)c3ccccc3C2=O)cc1	?	14.1µM*	?	0.2	50.1µM*	?
COc1ccc(NC(=O)C2CCN(S(=O)(=O)c3c(C)noc3/C=C/c3ccco3)CC2)cc1	nt	nt	nt	nt	10µM*	-10.7%
COc1ccc(CCNc2ccc(C(CC(N)=O)NC(=O)c3cc(OC)ccc3OC)cc2[N+](=O)[O-])cc1 (configuration not stated)	nt	31.6µM*	-29.3%	1.2	?	-19.0%
COc1ccc(C)cc1S(=O)(=O)NCc1ccccn1	nt	nt	nt	-2.1	nt	nt
CCN(CCCNC(=O)CSc1cc(=O)n(CC)c2ccccc12)c1ccccc1	nt	?	nt	nt	50.1µM*	?
O=C(Nc1cccc(Cl)c1Cl)c1cc2nc(-c3ccc(Cl)cc3)cc(C(F)(F)F)n2n1	nt	-14.5%	nt	nt	-3.0%	20.1%
COc1cccc(NC2=Nc3cccc4cccc2c34)c1	-1.3%	39.8µM*	-6.3%	9.6	44.7µM*	-36.2%
